Compounds with a hit are over-represented: about 3.5% of the library has one in this group of screens.
PPC-1+TRAIL kill = compounds killing PPC-1 cancer cells with TRAIL present (potentiator screen, no TRAIL-free arm) | PPC-1 cells + TRAIL, ATPLite viability luminescence | 220,000 tested, 0.41% active | AID 1443 | cell killing (% activity), % at 4 µM or 5 µM;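 active = cell killing above 50% in the first pass at 4 µM, then a duplicate retest at 5 µM averaging 50% or more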
HSP90 refold inh = HSP90 refolding inhibition in rabbit reticulocyte lysate | luciferase refolding luminescence, 3 h | inhibition, % at 5.6 µM | 290,000 tested, 0.91% active | AID 1789;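 active = inhibition above the screen-wide mean plus 3 SD, computed separately per campaign, cut at about 16% in these data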;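 also: inhibitors lower the luminescence because luciferase stays unfolded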
TROY signal inh = TROY signaling inhibition | Q293 LMP1-TROYcd NF-kB luciferase reporter, 4 h | inhibition, % at 10 µM | 360,000 tested, 0.98% active | AID 1347056;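 active = compounds whose plate-normalised and pattern-corrected inhibition of the luciferase reporter signal at the single screening dose is 50% or more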
Platelet DG rel = platelet dense granule release activity; inhibition, %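 (compounds screened at 7.5 µM in platelet-rich plasma)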; 300,000 tested, 0.22% active; human platelet-rich plasma, SFLLRN dense granule ATP release, luminescence;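 active = mean replicate score, as percent of positive control, at or above 50; inconclusive = mean below 50 but at least one replicate at or above 50; inactive = mean and every replicate below 50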
TRAIL sens C8 = caspase-8 TRAIL sensitization | NB7+C8 cells + TRAIL, ATPlite viability luminescence | inhibition (viability loss, TRAIL sensitization), % at 10 µM | 360,000 tested, 1% active;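 active = compounds causing at least 50% loss of cell viability in the single-dose screen, relative to plate controls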
TWEAK Fn14 block = TWEAK-Fn14 signaling inhibition; inhibition, % at 10 µM; 360,000 tested, 2% active; TWEAK-stimulated Fn14 reporter cells, luciferase luminescence, 8 h; in the data active = inhibition above about 50%
HSP90 inh confirm = confirmation of HSP90 inhibitors; shares compounds with HSP90 refold inh; rabbit reticulocyte lysate, luciferase refolding luminescence, 3 h; inhibition, % at 5.9 µM; 2,300 tested, 64% active; in the data active = inhibition above about 18%
FLuc counter = counter-screen for HSP90 inhibitors: inhibitors of firefly luciferase; shares compounds with HSP90 refold inh; purified native firefly luciferase, luminescence; inhibition, % at 5.9 µM; 2,300 tested, 48% active; AID 1847;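 active = inhibition above the mean inhibition of all tested sample wells plus 3 SD, cut at about 10% in these data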
Target sequence (P08659 whole entry, looked up): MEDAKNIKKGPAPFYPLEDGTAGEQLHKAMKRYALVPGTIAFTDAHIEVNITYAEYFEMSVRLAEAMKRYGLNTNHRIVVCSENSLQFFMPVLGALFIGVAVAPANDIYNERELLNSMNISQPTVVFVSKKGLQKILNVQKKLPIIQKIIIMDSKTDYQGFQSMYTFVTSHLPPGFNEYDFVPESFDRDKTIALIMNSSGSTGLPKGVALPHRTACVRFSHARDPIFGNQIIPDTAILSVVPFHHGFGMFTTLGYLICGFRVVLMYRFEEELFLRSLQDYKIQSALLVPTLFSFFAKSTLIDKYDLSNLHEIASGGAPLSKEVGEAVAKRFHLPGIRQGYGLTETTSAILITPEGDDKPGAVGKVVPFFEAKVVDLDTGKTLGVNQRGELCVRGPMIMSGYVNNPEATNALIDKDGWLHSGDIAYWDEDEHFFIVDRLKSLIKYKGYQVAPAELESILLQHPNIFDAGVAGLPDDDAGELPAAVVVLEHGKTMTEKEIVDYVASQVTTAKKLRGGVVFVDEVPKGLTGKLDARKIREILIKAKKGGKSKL
Each line names hits and unclear results; the compound was inactive in the other large screens (follow-up assays come after a bar, where shown).

CCOC(=O)c1ccc(-c2c(-c3ccc4c(c3)OCO4)noc2C)cc1F	HSP90 refold inh 17 (no result: PPC-1+TRAIL kill) | HSP90 inh confirm inactive | FLuc counter inactive
Cc1[nH]n(-c2ccccc2)c(=O)c1N=Nc1ccc2c(c1)OCCO2	none
COc1cccc(CN2CCC2(C)C(=O)Nc2ccc3c(c2)CCN3C(C)=O)c1F (stereo not drawn)	none (no result: PPC-1+TRAIL kill, HSP90 refold inh, Platelet DG rel)
CC1CCN(c2nc3ccc(C(=O)N4CCN(Cc5ccccc5)CC4)cc3s2)CC1	HSP90 refold inh 70 | HSP90 inh confirm 65 | FLuc counter 10
O=C(Cn1c(=O)n(Cc2ccc(F)cc2)c(=O)c2ccccc21)NCC1CCCO1 (stereo not drawn)	HSP90 refold inh 18 (no result: PPC-1+TRAIL kill) | HSP90 inh confirm inactive | FLuc counter inactive
Nc1nnc(SCC(=O)Nc2cccc(S(=O)(=O)N3CCCCC3)c2)s1	none (no result: PPC-1+TRAIL kill, HSP90 refold inh, Platelet DG rel)
Cc1nc2ccc(NC(=O)C3(C)CCCN(C(C)C)C3)cc2o1 (stereo not drawn)	none (no result: PPC-1+TRAIL kill, HSP90 refold inh, Platelet DG rel)
CC(=O)N1c2ccccc2Nc2ccccc21	none
CCc1ccc(N(CC(=O)N2CCN(Cc3ccccc3)CC2)S(C)(=O)=O)cc1	none (no result: PPC-1+TRAIL kill)
O=C(NC(NC1CCS(=O)(=O)C1)C(=O)c1cccs1)c1ccccc1 (stereo not drawn)	none (no result: TROY signal inh, TRAIL sens C8, TWEAK Fn14 block)
CC[n+]1c(C)sc2c3ccsc3ccc21	none
CCOC(=O)CCN	none (no result: PPC-1+TRAIL kill, HSP90 refold inh)
O=C(c1cc(-c2ccc(Cl)cc2Cl)on1)N1CCCCCC1	HSP90 refold inh 19 (no result: PPC-1+TRAIL kill) | HSP90 inh confirm 34 | FLuc counter 18
CC(C)NC(=O)OC1CC2CC1[C@H]1CCCCN1C2=O (stereo partly drawn)	none (no result: PPC-1+TRAIL kill, HSP90 refold inh, Platelet DG rel)
CCCc1ccc(OCc2ccc(C(=O)OC)o2)c(OC)c1	HSP90 refold inh 24 | HSP90 inh confirm 30 | FLuc counter inactive
COc1ccc(OC)c(CCNC(=O)CCCc2nnc3n(C)c(=O)c4sccc4n23)c1	none (no result: PPC-1+TRAIL kill)
Cc1ccc(C(=O)CSc2nnnn2C(C)C)c(C)c1	HSP90 refold inh 56, TROY signal inh 53, TWEAK Fn14 block 90 | HSP90 inh confirm 79 | FLuc counter 72
CCc1cccc(CC)c1NC(=O)COC(=O)C1(C)CC1(Cl)Cl (stereo not drawn)	none
Cc1cc(C(=O)N/N=C2\CCCC(=O)C2)c(C)n1-c1ccccc1	HSP90 refold inh 31, TROY signal inh 75 | HSP90 inh confirm inactive | FLuc counter inactive
COc1cccc(N2CCN(C(=O)c3ccc4nc(N5CCC(C)CC5)sc4c3)CC2)c1	HSP90 refold inh 74 (no result: TROY signal inh, TRAIL sens C8, TWEAK Fn14 block) | HSP90 inh confirm 76 | FLuc counter 54
Cc1cc(C(=O)Cn2nc(C(=O)O)c3ccccc3c2=O)c(C)n1CC(F)(F)F	HSP90 refold inh 26 | HSP90 inh confirm 45 | FLuc counter inactive
CCC(=O)N1CCc2cc(S(=O)(=O)CCC(=O)N3CCCC(C)C3)ccc21 (stereo not drawn)	none (no result: PPC-1+TRAIL kill)
COc1ccc(NC(=O)N2CCCC(c3nc(-c4ccc(OC)cc4)no3)C2)cc1 (stereo not drawn)	HSP90 refold inh 20.5 | HSP90 inh confirm inactive | FLuc counter inactive
COc1ccc(N/C=C/C(=O)c2ccccc2)cc1	HSP90 refold inh 53.8, Platelet DG rel 56.0, TRAIL sens C8 71.3, TWEAK Fn14 block 89.6 (no result: PPC-1+TRAIL kill) | HSP90 inh confirm 88.4 | FLuc counter 80.6
CC(C)CC(=O)N1CC(=O)Nc2ccc(F)cc2C1c1ccccc1 (stereo not drawn)	HSP90 refold inh 39 (no result: PPC-1+TRAIL kill) | HSP90 inh confirm inactive | FLuc counter inactive
C=CCc1ccc(OCCn2cccc2C=O)c(OC)c1	HSP90 refold inh 23 | HSP90 inh confirm 35 | FLuc counter inactive
O=C(O)c1c(Cl)cccc1Cl	none (no result: PPC-1+TRAIL kill, HSP90 refold inh, Platelet DG rel)
Cc1ccc2c(c1)COc1c3ccc(C(=O)NCC4CC4)cc3nn1-2	none (no result: HSP90 refold inh)
COc1ccccc1CCC(=O)NNC(=O)c1cccs1	none (no result: PPC-1+TRAIL kill, HSP90 refold inh, Platelet DG rel)
COc1cc(NCCCC(C)N)c2ncccc2c1 (stereo not drawn)	HSP90 refold inh 23 (no result: PPC-1+TRAIL kill) | HSP90 inh confirm inactive | FLuc counter inactive
CC(=O)Nc1ccc(NC(=O)COC(=O)/C(=C/c2ccccc2)n2nnnc2C)cc1	none (no result: PPC-1+TRAIL kill)
COC(=O)c1ccc2nc(Nc3nc4ccc(F)cc4s3)sc2c1	HSP90 refold inh 83.2, TROY signal inh 79.3, TWEAK Fn14 block 92.1 | HSP90 inh confirm 89.6 | FLuc counter 81.2
COc1ccc(OCC(=O)Nc2nccs2)cc1	HSP90 refold inh 31.4, TWEAK Fn14 block 80.6 | HSP90 inh confirm 60.0 | FLuc counter 39.3
CSc1ccc(NC(=O)Nc2cc(C)ccn2)cc1	TRAIL sens C8 55, TWEAK Fn14 block 69 (no result: Platelet DG rel) | HSP90 inh confirm 55 | FLuc counter 49
Cc1cc(Cl)c(S(=O)(=O)N2CCCCCC2)cc1OCC(=O)NC1CCCCC1	none
O=C(CN(Cc1ccccc1)S(=O)(=O)c1ccc(F)cc1)NCc1ccccn1	none (no result: PPC-1+TRAIL kill)
COc1cccc(CC(=O)OCC(=O)N(C)CC(=O)Nc2ccc(Cl)c(C(F)(F)F)c2)c1	none (no result: PPC-1+TRAIL kill, HSP90 refold inh)
COc1ccc(-c2noc(C3CCCN(C(=O)Nc4ccccc4F)C3)n2)cc1 (stereo not drawn)	HSP90 refold inh 27.4 | HSP90 inh confirm inactive | FLuc counter inactive
CC1CCc2nc(NC(=O)CSc3nc4ccccc4o3)sc2C1 (stereo not drawn)	HSP90 refold inh 46, TROY signal inh 86, TWEAK Fn14 block 93 | HSP90 inh confirm 51 | FLuc counter 49
O=C(c1cc(-c2ccc(Cl)cc2Cl)on1)N1CCCC1	HSP90 refold inh 37, TRAIL sens C8 67, TWEAK Fn14 block 70 (no result: PPC-1+TRAIL kill) | HSP90 inh confirm 55 | FLuc counter 57
Cc1nc2c(-c3ccc(F)cc3)c(C)nn2c(C)c1CCC(=O)NCCN1CCOCC1	HSP90 refold inh 40 | HSP90 inh confirm inactive | FLuc counter inactive
CCOC(=O)N1CCN(C(=O)c2ccc3nc(N4CCCCC4)sc3c2)CC1	HSP90 refold inh 22 | HSP90 inh confirm 23 | FLuc counter inactive
CCn1c2c(c3cc(C(=O)O)ccc31)CCCC2=O	none (no result: Platelet DG rel)
CCC(CC)C(=O)N1CC(=O)Nc2ccc(F)cc2C1c1ccccc1 (stereo not drawn)	none (no result: PPC-1+TRAIL kill)
Cc1ccc(NC(=O)c2cc(C)n(-c3ccccc3)c2C)cc1	PPC-1+TRAIL kill 77, HSP90 refold inh 75, TROY signal inh 89, TRAIL sens C8 93, TWEAK Fn14 block 97 | HSP90 inh confirm 85 | FLuc counter 83
Cc1c(/C=N/Nc2ccc(C(=O)O)cc2)c2ccccc2n1C	HSP90 refold inh 42 | HSP90 inh confirm 38 | FLuc counter 26

High-throughput results deposited in PubChem by several laboratories.
